Test results: PubChem BioAssay (Tox21)
Values joined by “and” are separate entries in the source; they are usually repeats but may differ in a detail not shown here. Equal values may be shown once. Records with an inconclusive call do not appear. Some structures have more than one record in an assay (separate samples or runs), and their calls can disagree. Active and inactive are the calls of the source. Unless noted, the call rests on the fitted dose curve; in most records, active means well fitted curve in the direction sought with a large enough effect in the repeat runs; inconclusive means weak or mixed curves; inactive means no such curve, though single readings can be large; an effect the other way counts as inactive or inconclusive.

Experiments:
[1] = target: Thyrotropin receptor (Homo sapiens) (UniProt P16473); experiment: qHTS assay to identify small molecule agonists of the thyroid stimulating hormone receptor (TSHR) signaling pathway (AID 1224843; calls by dose curve; further: nearly all actives have a fitted effect of over 45% in size; further: potency means the concentration at half of the fitted maximal effect)
Thyrotropin receptor (Homo sapiens), sequence (P16473 whole entry, looked up): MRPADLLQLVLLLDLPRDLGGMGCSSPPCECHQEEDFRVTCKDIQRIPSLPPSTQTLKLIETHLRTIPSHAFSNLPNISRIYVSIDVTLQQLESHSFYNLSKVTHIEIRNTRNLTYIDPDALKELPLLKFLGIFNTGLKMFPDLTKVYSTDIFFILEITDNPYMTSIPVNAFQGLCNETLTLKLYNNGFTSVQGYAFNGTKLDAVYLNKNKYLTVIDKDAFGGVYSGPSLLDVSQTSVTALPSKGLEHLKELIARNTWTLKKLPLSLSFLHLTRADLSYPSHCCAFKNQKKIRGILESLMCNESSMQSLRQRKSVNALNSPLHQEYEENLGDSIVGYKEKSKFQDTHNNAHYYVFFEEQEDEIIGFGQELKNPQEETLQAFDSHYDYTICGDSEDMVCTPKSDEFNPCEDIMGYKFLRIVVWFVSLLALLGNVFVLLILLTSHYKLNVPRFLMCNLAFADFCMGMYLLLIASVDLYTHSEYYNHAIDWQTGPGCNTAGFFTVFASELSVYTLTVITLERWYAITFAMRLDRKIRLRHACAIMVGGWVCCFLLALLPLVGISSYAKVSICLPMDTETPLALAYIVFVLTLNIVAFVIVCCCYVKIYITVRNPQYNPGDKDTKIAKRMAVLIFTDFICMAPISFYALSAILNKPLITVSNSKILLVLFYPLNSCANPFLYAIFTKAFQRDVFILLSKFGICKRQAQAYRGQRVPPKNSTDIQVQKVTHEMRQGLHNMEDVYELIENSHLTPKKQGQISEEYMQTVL
How it was run: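 TSHR-HEK293 cells in agonist mode, 30 min room-temperature step, then cAMP measured by competitive HTRF (cAMP-d2 with anti-cAMP cryptate) after 1 h at room temperature. Tested at 15 concentrations in triplicate.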

[2] = qHTS assay to identify small molecule agonists of the hypoxia (HIF-1) signaling pathway - cell viability counter screen (AID 1224844; calls by dose curve; further: nearly all actives have a fitted effect of over 50% in size; further: potency means the concentration at half of the fitted maximal effect)
How it was run: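 Tox21 10K compounds were added to HRE-bla ME-180 cells (0.5% dialyzed FBS) and incubated 17 hrs at 37C; ATP-based CellTiter-Glo luminescence then reported cell viability in the same wells.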

[3] = qHTS assay to identify small molecule agonists of H2AX (AID 1224845; active means well fitted activation curve with a large enough effect in the signal ratio in the repeat runs, not every such curve was filed as active; the % refers to the signal ratio)
How it was run: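 Wild-type CHO-K1 cells, plated overnight, exposed 3hr at 37C to 15 concentrations (0.76% DMSO final). Lysed, then HTRF anti-pH2AX (S139) cryptate and anti-H2AX-d2 antibodies, 24 hr room temperature; 665/620 nm emission read.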

[4] = qHTS assay to identify small molecule agonists of the hypoxia (HIF-1) signaling pathway (AID 1224846; active means well fitted activation curve with a large enough effect in the signal ratio in the repeat runs, not every such curve was filed as active; the % refers to the signal ratio)
How it was run: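 Steps: seed ME-180 HRE-bla cells (2,000/well, 0.5% dialyzed FBS); incubate 5 hrs at 37C; pin-transfer compounds or DMSO; incubate 17 hrs; add LiveBLAzer B/G substrate CCF4-AM; measure reporter activation by FRET.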

[5] = qHTS assay to identify small molecule agonists of H2AX - cell viability counter screen (AID 1224847; calls by dose curve; further: nearly all actives have a fitted effect of over 30% in size; further: potency means the concentration at half of the fitted maximal effect)
How it was run: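 For this counter screen, overnight-attached CHO-K1 cells received test compounds (15 concentrations, 0.76% DMSO final); 3 hr later at 37C, CellTiter-Glo reagent was added and luminescence recorded after 30 min at room temperature.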

[6] = qHTS RealTime-Glo MT Cell Viability Assay in HEK293 cells - 32 hour (AID 1224868); further: nearly all actives have a fitted effect of over 50% in size; further: potency means the concentration at half of the fitted maximal effect
How it was run: (§1)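 Cells + reagent dispensed (600 cells/well, HEK293) → 5 h at 37 C/5% CO2 → 23 nL compound in DMSO pinned → 40 h at 37 C → luminescence read at 0, 8, 16, 24, 32, 40 h.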

[7] = A CellTox Green Cytotoxicity Assay to monitor cytotoxicity in HEK293 cells - 0 hour (AID 1224869); further: nearly all actives have a fitted effect of over 50% in size
How it was run: (§2)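 Cytotoxicity was tracked continuously in HEK293 cells by a DNA-binding dye excluded from viable cells. Compounds were transferred in DMSO 5 h after seeding; fluorescence was recorded at intervals up to 40 h.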

[8] = qHTS RealTime-Glo MT Cell Viability Assay in HepG2 cells - 40 hour (AID 1224870); further: nearly all actives have a fitted effect of over 50% in size; further: potency means the concentration at half of the fitted maximal effect
How it was run: (§3)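 HepG2 cells (600/well) mixed with RealTime-Glo MT reagent, settled 5 h at 37 C/5% CO2 before compound addition. Nonlytic NanoLuc luminescence from viable-cell prosubstrate reduction read repeatedly during 40 h treatment at 37 C.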

[9] = qHTS RealTime-Glo MT Cell Viability Assay in HEK293 cells - 16 hour (AID 1224872); further: nearly all actives have a fitted effect of over 50% in size; further: potency means the concentration at half of the fitted maximal effect
How it was run: as §1

[10] = qHTS RealTime-Glo MT Cell Viability Assay in HepG2 cells - 8 hour (AID 1224873); further: nearly all actives have a fitted effect of over 55% in size; further: potency means the concentration at half of the fitted maximal effect
How it was run: as §3

[11] = qHTS RealTime-Glo MT Cell Viability Assay in HEK293 cells - 40 hour (AID 1224874); conditions: RealTime-Glo luminescence; max response: stronger effect = lower value; further: nearly all actives have a fitted effect of over 50% in size; further: potency means the concentration at half of the fitted maximal effect
How it was run: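 Nonlytic bioluminescent viability monitoring. HEK293 at 600 cells/well with reagent; 5 h settle; compound transfer by pintool; plates held at 37 C and read at set time points.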

[12] = A CellTox Green Cytotoxicity Assay to monitor cytotoxicity in HEK293 cells - 24 hour (AID 1224875); further: nearly all actives have a fitted effect of over 45% in size; further: potency means the concentration at half of the fitted maximal effect
How it was run: as §2

[13] = A CellTox Green Cytotoxicity Assay to monitor cytotoxicity in HepG2 cells - 16 hour (AID 1224876); further: nearly all actives have a fitted effect of over 45% in size; further: potency means the concentration at half of the fitted maximal effect
How it was run: (§4)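 Real-time, homogeneous cytotoxicity readout: dead-cell DNA staining by CellTox Green in HepG2 monolayers, fluorescence measured at timed intervals up to 40 h of continuous compound exposure.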

[14] = qHTS RealTime-Glo MT Cell Viability Assay in HepG2 cells - 32 hour (AID 1224877); further: nearly all actives have a fitted effect of over 55% in size; further: potency means the concentration at half of the fitted maximal effect
How it was run: (§5)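 Real-time, nonlytic viability: 600 HepG2 cells/well mixed with NanoLuc enzyme plus prosubstrate; 5 h settle, compound (DMSO) added by pintool; luminescence monitored over 40 h at 37 C.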

[15] = A CellTox Green Cytotoxicity Assay to monitor cytotoxicity in HepG2 cells - 24 hour (AID 1224878); further: nearly all actives have a fitted effect of over 45% in size; further: potency means the concentration at half of the fitted maximal effect
How it was run: as §4

[16] = A CellTox Green Cytotoxicity Assay to monitor cytotoxicity in HepG2 cells - 40 hour (AID 1224879); further: nearly all actives have a fitted effect of over 40% in size; further: potency means the concentration at half of the fitted maximal effect
How it was run: as §4

[17] = qHTS assay to identify small molecule agonists of the estrogen related receptor (ERR) signaling pathway from Tox21 library (AID 1224849; calls by dose curve; further: nearly all actives have a fitted effect of over 15% in size); conditions: ERR reporter cell line, ONE-Glo luciferase, 18 h
How it was run: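 Agonist signal is luciferase luminescence from an ERR reporter cell line treated 18 h at 37 C with DMSO-dissolved compounds, read 30 min after ONE-Glo addition at room temperature.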

[18] = qHTS RealTime-Glo MT Cell Viability Assay in HepG2 cells - 24 hour (AID 1224867); further: nearly all actives have a fitted effect of over 50% in size; further: potency means the concentration at half of the fitted maximal effect
How it was run: as §5

[19] = qHTS assay to identify small molecule antagonists of the estrogen related receptor (ERR) signaling pathway from Tox21 library (AID 1224848); further: nearly all actives have a fitted effect of over 50% in size; further: potency means the concentration at half of the fitted maximal effect
How it was run: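 ERR reporter cell line (from NTP) seeded 2,000 cells/well, rested 6 h at 37 C/5% CO2, then pin-dosed with compounds in DMSO. After 18 h at 37 C, ONE-Glo added; luminescence read after 30 min at room temperature.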

[20] = A CellTox Green Cytotoxicity Assay to monitor cytotoxicity in HEK293 cells - 40 hour (AID 1224871); further: nearly all actives have a fitted effect of over 45% in size; further: potency means the concentration at half of the fitted maximal effect
How it was run: as §2

[21] = at 92.4 µM (top of the series) unless noted
On the % scale 0 is the no-effect control and ±100 the full control effect.

OCCOCC#CCOCCO
inactive: Potency [1] | Potency [2] | Potency [3] | outcome [4] | Potency [5] | Potency [6] | Potency [7] | Potency [8] | Potency [9] | Potency [10] | max response [11] 7.98% | Potency [12] | Potency [13] | Potency [14] | Potency [15] | Potency [16]

COc1ccccc1Oc1c(NS(=O)(=O)c2ccc(C(C)(C)C)cc2)nc(-c2ncccn2)nc1OCCO
inactive: Potency [1] | Potency [2] | Potency [3] | activity change, positive = activation [17, 21] -21.1% [at 42.5 µM] | Potency [18] | Potency [6] | Potency [7] | Potency [8] | Potency [9] | Potency [10] | Potency [12] | Potency [13] | Potency [14] | Potency [15] | Potency [16]

O=C1Cc2cc(Cl)ccc2N1
inactive: Potency [1] | Potency [2] | Potency [3] | Potency [5] | Potency [19] | activity change, positive = activation [17, 21] 0.547% [at 42.5 µM] | Potency [18] | Potency [6] | Potency [7] | Potency [8] | Potency [20] | Potency [10] | Potency [12] | Potency [13] | Potency [14] | Potency [15] | Potency [16]

C=CC(C)(CCC=C(C)C)OC(=O)CC(C)C (stereo not given)
inactive: Potency [1] | Potency [2] | Potency [3] | outcome [4] | Potency [5] | Potency [6] | Potency [8] | Potency [20] | Potency [9] | Potency [10] | max response [11] 7.92% | Potency [12] | Potency [14] | Potency [15] | Potency [16]

O=C(OC(=O)c1ccccc1)c1ccccc1
inactive: Potency [1] | Potency [2] | Potency [3] | Potency [5] | Potency [18] | Potency [6] | Potency [7] | Potency [8] | Potency [20] | Potency [9] | Potency [10] | Potency [12] | Potency [13] | Potency [15] | Potency [16]

CC(C)c1nc(CN(C)C(=O)N[C@H](C(=O)N[C@@H](Cc2ccccc2)C[C@H](O)[C@H](Cc2ccccc2)NC(=O)OCc2cncs2)C(C)C)cs1
active: Potency [2] 9.52 µM | Potency [19] 21.1 µM | Potency [6] 21.3 µM | Potency [11] 21.3 µM | Potency [16] 21.3 µM
inactive: Potency [1] | Potency [3] | outcome [4] | activity change, positive = activation [17, 21] -41.1% [at 42.5 µM] | Potency [18] | Potency [7] | Potency [8] | Potency [10] | Potency [14] | Potency [15]

COc1cc(C(=O)NC2CCN(C)CC2)ccc1Nc1ncc2c(n1)N(C1CCCC1)CC(F)(F)C(=O)N2C
active: Potency [2] 20 µM | Potency [18] 40 µM | Potency [6] 0.0142 µM | Potency [8] 44.9 µM | Potency [20] 35.7 µM | Potency [9] 2 µM | Potency [11] 0.0179 µM | Potency [12] 20 µM | Potency [13] 44.9 µM | Potency [14] 40 µM | Potency [15] 40 µM | Potency [16] 22.5 µM
inactive: Potency [1] | outcome [4] | activity change, positive = activation [17, 21] -53.6%

CS(=O)(=O)c1ccc(-c2cn3ccccc3n2)cc1
active: Potency [2] 23.9 µM | Potency [5] 31 µM
inactive: Potency [1] | outcome [4] | Potency [19] | Potency [7] | Potency [8] | Potency [20] | Potency [9] | Potency [12] | Potency [13] | Potency [14]

Oc1c(I)cc(I)c2cccnc12
inactive: Potency [1] | Potency [2] | Potency [5] | activity change, positive = activation [17, 21] -8.8% [at 42.5 µM] | Potency [18] | Potency [7] | Potency [8] | Potency [20] | Potency [9] | Potency [10] | Potency [12] | Potency [13] | Potency [15] | Potency [16]

CCCCOc1ccc(OCCCN2CCOCC2)cc1
inactive: Potency [1] | Potency [2] | Potency [5] | Potency [18] | Potency [7] | Potency [8] | Potency [20] | Potency [9] | Potency [10] | max response [11] -27.6% | Potency [12] | Potency [13] | Potency [14] | Potency [15] | Potency [16]

CC(=O)OCC[N+](C)(C)C
inactive: Potency [1] | Potency [2] | Potency [5] | Potency [6] | Potency [7] | Potency [8] | Potency [20] | Potency [9] | Potency [10] | Potency [12] | Potency [13] | Potency [14] | Potency [15] | Potency [16]

OC[C@H]1O[C@@H](n2cnc3c(=S)nc[nH]c32)[C@H](O)[C@@H]1O
inactive: Potency [1] | Potency [2] | activity change, positive = activation [17, 21] -47.1% [at 42.5 µM] | Potency [18] | Potency [7] | Potency [8] | Potency [20] | Potency [9] | Potency [10] | Potency [12] | Potency [14] | Potency [15] | Potency [16]
active: Potency [5] 3.1 µM | Potency [19] 11.9 µM | Potency [6] 21.3 µM | Potency [11] 21.3 µM

C[C@]12CC[C@@H]3c4ccc(O)cc4CC[C@H]3[C@@H]1CC[C@@H]2OC(=O)CCC1CCCC1
49 µM (active) and inactive: Potency [18] | Potency [10]
inactive: Potency [1] | Potency [2] | activity change, positive = activation ([17]; at 42.5 µM (top of the series)) -30% | activity change, positive = activation ([17]; at 92.4 µM (top of the series)) -67.7% | Potency [7] | Potency [8]
54.9 µM (active) and inactive: Potency [14]
active: Potency [5] 56.6 µM | Potency [19] 54.5 µM | Potency [6] 43.6 µM | Potency [9] 49 µM | Potency [12] 54.9 µM | Potency [13] 49 µM and 19 µM | Potency [15] 49 µM and 23.9 µM | Potency [16] 54.9 µM and 26.8 µM

Cc1cc2c(OCC(CNC(C)(C)C)OC(=O)c3ccccc3)cccc2[nH]1 (stereo not given)
active: Potency [1] 26.6 µM
inactive: Potency [2] | outcome [4] | Potency [5] | Potency [18] | Potency [7] | Potency [8] | Potency [9] | Potency [10] | max response [11] -21.5% | Potency [12] | Potency [13] | Potency [14]

O=C(Cn1ccnc1[N+](=O)[O-])NCCO
inactive: Potency [1] | Potency [2] | outcome [4] | Potency [5] | Potency [6] | Potency [7] | Potency [8] | Potency [20] | Potency [9] | Potency [10] | max response [11] 4.23% | Potency [12] | Potency [14] | Potency [15] | Potency [16]
